PubChem BioAssay (NCATS)
Records with an inconclusive call do not appear. Entries that show only a call come without a potency. Active and inactive are the calls of the source. Unless noted, calls come from the whole dose curve; as a rule, active = well fitted curve in the direction sought with a large enough effect; inconclusive = small, poorly fitted or top-dose-only effect, or another doubt; inactive = no such curve, though single readings can be large; an effect the other way counts as inactive or inconclusive.

Tests used:
[1] = qHTS of pediatric cancer cell lines to identify multiple opportunities for drug repurposing: Primary screen for OHS-50 cells (AID 1347103); conditions: OHS-50 osteosarcoma viability, CellTiter-Glo luminescence, 48 h; note: potency is the fitted concentration of half-maximal effect; nearly all actives have a fitted effect of over 40% in size
Method in brief: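 Cells (500-1,000/well) rested 5 h, then received compounds for 48 h; metabolically active cells were measured by CellTiter-Glo luminescence. Final concentrations spanned up to 46 µM (MIPE, 11-point) or 0.59 nM-46 µM (NPC, 8-point) in primary screens, 11-point in follow-ups.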

[2] = qHTS to identify inhibitors of the type 1 interferon - major histocompatibility complex class I in skeletal muscle: primary screen against the NCATS Pharmaceutical Collection (AID 1347407); conditions: human skeletal muscle cells, IFN-b-induced MHC-I HiBiT luminescence, 24 h; series mostly up to 45.9 µM;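 note: luminescence of HiBiT knocked into endogenous HLA-B as interferon-induced MHC class I level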
Method in brief: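 Luminescence from HiBiT-tagged endogenous HLA-B*08:01 served as the read-out of IFN-beta-induced MHC class I in CRISPR-engineered C25cl48 myoblasts. Cells received 4 ng/ml IFN-beta plus compound (high final 46 uM, […]) for 24 h.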

[3] = target: Protein phosphatase 1D (Homo sapiens) (UniProt O15297); test: RapidFire Mass Spectrometry qHTS Assay for Modulators of WT P53-Induced Phosphatase 1 (WIP1) (AID 1347424); conditions: WIP1 dephosphorylation of phosphopeptide, RapidFire MS; series mostly up to 63 µM;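 note: amount of dephosphorylated VEPPL-S-QETFS peptide product formed by WIP1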
Sequence of Protein phosphatase 1D (Homo sapiens) (O15297 whole entry, looked up): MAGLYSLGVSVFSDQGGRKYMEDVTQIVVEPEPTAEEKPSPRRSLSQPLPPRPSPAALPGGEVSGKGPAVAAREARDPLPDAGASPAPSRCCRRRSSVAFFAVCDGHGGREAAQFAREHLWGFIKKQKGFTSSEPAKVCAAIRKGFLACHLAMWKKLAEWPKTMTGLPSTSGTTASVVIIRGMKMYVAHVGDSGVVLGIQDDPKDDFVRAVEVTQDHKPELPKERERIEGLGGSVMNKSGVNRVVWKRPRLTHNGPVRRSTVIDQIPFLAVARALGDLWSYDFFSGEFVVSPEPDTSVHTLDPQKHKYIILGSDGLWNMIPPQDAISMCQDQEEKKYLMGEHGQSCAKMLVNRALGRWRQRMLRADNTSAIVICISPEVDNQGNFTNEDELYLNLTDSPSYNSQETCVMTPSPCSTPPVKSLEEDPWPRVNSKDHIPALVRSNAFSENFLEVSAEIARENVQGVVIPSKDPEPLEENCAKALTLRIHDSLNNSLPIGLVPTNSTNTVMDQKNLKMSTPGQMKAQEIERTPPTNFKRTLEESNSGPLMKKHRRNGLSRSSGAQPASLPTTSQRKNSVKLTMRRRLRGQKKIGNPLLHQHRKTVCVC
Method in brief: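 Mass-spectrometric measurement of dephosphorylated peptide after a 5 min room-temperature reaction of 10 nM WIP1 with 2 uM phosphopeptide, following 1 h compound preincubation in 30 mM MgCl2 buffer.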

[4] = target: Protein phosphatase 1D (Homo sapiens) (UniProt O15297); test: Rhodamine-PBP qHTS Assay for Modulators of WT P53-Induced Phosphatase 1 (WIP1) (AID 1347425); conditions: recombinant WIP1, Rhodamine-PBP phosphate fluorescence, real-time; series mostly up to 57.5 µM
Method in brief: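 WIP1 (5 nM final) was preincubated with compound for 1 hour at room temperature. It then dephosphorylated 10 uM VEPPL-pS-QETFS peptide in Tris-HCl pH 7.5 with 30 mM MgCl2. Released Pi was detected by 10 uM Rh-PBP fluorescence (ex 525/em 598 nm) read at 1-min intervals for 11 min, as delta f1 - f0.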

[5] = A High-Content qHTS Against Drug Library for the Identification of Small Molecules that Inhibit DYT1 Early Onset Primary Dystonia-Associated Cell Pathology (AID 1645839; calls by dose curve); conditions: HEK293 Flp-In EGFP-delE TorsinA, punctate imaging, 48 h; series mostly up to 46.1 µM
Method in brief: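 Induced EGFP-delE TorsinA cells are imaged after 48 h of compound treatment. Punctate fusion-protein distribution gives the %pathology value, while nuclei counts flag toxicity. Wild-type EGFP-hTOR1A cells define the normal pattern.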

astro = test: Drug repurposing screens with cells derived from glioblastoma tumor samples (AID 1345199); conditions: viability, ATP luminescence, 48 h; series mostly up to 45.9 µM; note: nearly all actives have a fitted effect of over 40% in size
Method in brief: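 Primary testing used CD133+ neurospheres from four GBM patients, seven concentrations, 48 h exposure and ATP-based viability; confirmation added three slower-growing patient lines.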

3D7 = test: qHTS profiling for inhibitors of Plasmodium falciparum proliferation (AID 504749); note: nearly all actives have a fitted effect of over 60% in size; note: potency is the fitted concentration of half-maximal effect; conditions: P. falciparum in erythrocytes, SYBR Green DNA, 72 h; series mostly up to 28.7 µM
Method in brief: (§1)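 Quantitative HTS: compounds pinned into medium, infected erythrocytes added (0.3% parasitemia, 2.5% hematocrit), 72 h culture at 37 C under 5% CO2. Saponin/Triton lysis with SYBR Green I, overnight RT, then fluorescence read.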

7G8 = test: as above; conditions: P. falciparum in erythrocytes, SYBR Green DNA, 72 h; series mostly up to 28.7 µM
Method in brief: as §1

AS120 = test: as above; conditions: P. falciparum in erythrocytes, SYBR Green DNA, 72 h; series mostly up to 28.7 µM
Method in brief: as §1

CP185 = test: as above; conditions: P. falciparum in erythrocytes, SYBR Green DNA, 72 h; series mostly up to 28.7 µM
Method in brief: as §1

CP192 = test: as above; conditions: P. falciparum in erythrocytes, SYBR Green DNA, 72 h; series mostly up to 28.7 µM
Method in brief: as §1

CP194 = test: as above; conditions: P. falciparum in erythrocytes, SYBR Green DNA, 72 h; series mostly up to 28.7 µM
Method in brief: as §1

CP201 = test: as above; conditions: P. falciparum in erythrocytes, SYBR Green DNA, 72 h; series mostly up to 28.7 µM
Method in brief: as §1

CP203 = test: as above; conditions: P. falciparum in erythrocytes, SYBR Green DNA, 72 h; series mostly up to 28.7 µM
Method in brief: as §1

CP247 = test: as above; conditions: P. falciparum in erythrocytes, SYBR Green DNA, 72 h; series mostly up to 28.7 µM
Method in brief: as §1

CP286 = test: as above; conditions: P. falciparum in erythrocytes, SYBR Green DNA, 72 h; series mostly up to 28.7 µM
Method in brief: as §1

CP291 = test: as above; conditions: P. falciparum in erythrocytes, SYBR Green DNA, 72 h; series mostly up to 28.7 µM
Method in brief: as §1

DFO2036 = test: as above; conditions: P. falciparum in erythrocytes, SYBR Green DNA, 72 h; series mostly up to 28.7 µM
Method in brief: as §1

GB4 = test: as above; conditions: P. falciparum in erythrocytes, SYBR Green DNA, 72 h; series mostly up to 28.7 µM
Method in brief: as §1

PC49 = test: as above; conditions: P. falciparum in erythrocytes, SYBR Green DNA, 72 h; series mostly up to 28.7 µM
Method in brief: as §1

Q: What does the source list for `CCN(CC)c1ccc(C(=C2C=CC(=[N+](CC)CC)C=C2)c2cc(S(=O)(=O)O)ccc2S(=O)(=O)[O-])cc1`?
A: Potency [1]: 17400 nM (active); outcome [2]: inactive; outcome [3]: inactive; outcome [4]: inactive; outcome [5]: inactive

Q: Which Potency [1] does the source give for `CS(=O)(=O)c1ccc(-c2cn3ccccc3n2)cc1` here?
A: The Potency was 17400 nM (active).

Q: What about the outcome [2] of the same molecule?
A: Its outcome is “inactive”.

Q: And the outcome [3]?
A: The outcome was “inactive”.

Q: And the outcome [4]?
A: Its outcome is “inactive”.

Q: What about the outcome [5] of the same molecule?
A: Its outcome is “inactive”.

Q: For `CCNC(=O)[C@@H]1CCCN1C(=O)[C@H](CCCN=C(N)N)NC(=O)[C@H](CC(C)C)NC(=O)[C@@H](CC(C)C)NC(=O)[C@H](Cc1ccc(O)cc1)NC(=O)[C@H](CO)NC(=O)[C@H](Cc1c[nH]c2ccccc12)NC(=O)[C@H](Cc1cnc[nH]1)NC(=O)[C@@H]1CCC(=O)N1`, which Potency (astro) is on record?
A: The Potency was “inactive”.

Q: What does the source list for `CCCCC(=O)N(Cc1ccc(-c2ccccc2-c2nn[nH]n2)cc1)C(C(=O)O)C(C)C` (stereo not given)?
A: Potency (3D7): inactive; Potency (7G8): 11200 nM (active); Potency (AS120): inactive; Potency (CP185): inactive; Potency (CP192): inactive; Potency (CP194): inactive; Potency (CP201): inactive; Potency (CP203): inactive; Potency (CP247): inactive; Potency (CP286): inactive; Potency (CP291): inactive; Potency (DFO2036): inactive; Potency (GB4): 13500 nM (active); Potency (PC49): inactive

Q: For `Nc1ccc(N)c([N+](=O)[O-])c1`, which Potency (astro) is on record?
A: The Potency was “inactive”.

Q: Which Potency (3D7) does the source give for `O=C(CC1NCCC[C@H]1O)Cn1cnc2cc(Br)c(Cl)cc2c1=O` (stereo not given in full) here?
A: The Potency was 1000 nM (active).

Q: And the Potency (7G8)?
A: The Potency was 1000 nM (active).

Q: And the Potency (AS120)?
A: The Potency was 2000 nM (active).

Q: What about the Potency (CP185) of the same molecule?
A: Its Potency is 2820 nM (active).

Q: And the Potency (CP192)?
A: The Potency was 3380 nM (active).

Q: What about the Potency (CP194) of the same molecule?
A: Its Potency is 4780 nM (active).

Q: What about the Potency (CP201) of the same molecule?
A: The Potency was 3380 nM (active).

Q: What about the Potency (CP203) of the same molecule?
A: Its Potency is 3380 nM (active).

Q: What about the Potency (CP247) of the same molecule?
A: The Potency was 2240 nM (active).

Q: And the Potency (CP286)?
A: The Potency was 2000 nM (active).

Q: And the Potency (CP291)?
A: Its Potency is 2690 nM (active).

Q: What about the Potency (DFO2036) of the same molecule?
A: The Potency was 2820 nM (active).

Q: What about the Potency (GB4) of the same molecule?
A: The Potency was 1900 nM (active).

Q: And the Potency (PC49)?
A: The Potency was 1780 nM (active).
